The values that follow come from PubChem BioAssay AID1851 (National Center for Advancing Translational Sciences (NCATS), 2009).

Each structure is given as a SMILES string. The campaign covered roughly 16,000 compounds. About 4,000 (25%) were called active. Roughly 26% stayed inconclusive and do not appear here. A selection follows. Unmarked numbers belong to inactive results. Calls come from the whole dose curve; as a rule, active = well fitted curve in the direction sought with a large enough effect; inconclusive = small, poorly fitted or top-dose-only effect, or effect the other way; inactive = no such curve, though single readings can be large or run the other way.
% is set by controls: 0 for no effect and ±100 for the full control effect.

Sequence of Cytochrome P450 2C9 (Homo sapiens) (P11712 whole entry, looked up): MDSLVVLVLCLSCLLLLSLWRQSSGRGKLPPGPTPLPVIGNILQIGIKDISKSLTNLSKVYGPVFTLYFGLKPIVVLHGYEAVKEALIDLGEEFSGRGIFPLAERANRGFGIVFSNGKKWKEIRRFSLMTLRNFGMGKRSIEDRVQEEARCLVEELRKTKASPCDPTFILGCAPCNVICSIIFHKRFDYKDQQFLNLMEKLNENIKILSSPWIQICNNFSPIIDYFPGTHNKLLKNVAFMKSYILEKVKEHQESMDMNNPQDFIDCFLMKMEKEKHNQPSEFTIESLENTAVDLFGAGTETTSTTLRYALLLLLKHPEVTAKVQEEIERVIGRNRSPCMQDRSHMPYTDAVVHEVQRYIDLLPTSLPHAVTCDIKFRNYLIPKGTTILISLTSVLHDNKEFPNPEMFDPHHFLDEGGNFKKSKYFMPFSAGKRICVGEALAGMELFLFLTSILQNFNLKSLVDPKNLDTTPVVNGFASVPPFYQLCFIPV

This assay concerns the target Cytochrome P450 2C9 (Homo sapiens) (UniProt P11712). Briefly: Cytochrome panel assay with activity outcomes. Conditions: recombinant CYP, pro-luciferin dealkylation, luminescence, p450-cyp2c9; series mostly up to 57.1 µM; activity, negative = inhibition: at the top concentration.
Turning to `C#CCCCO/N=C1/C[C@@H](O)[C@@H](O)[C@@H]2[C@@H]3C(=O)N([C@@H](C)c4ccccc4)C(=O)[C@H]3CC[C@H]12`, the “activity, negative = inhibition” value is -17.4% [at 11.4 µM]. Broadly, the AC50 is the midpoint of the concentration-response curve, whichever way the signal moves. `O=C(Cc1ccc(-n2c(=O)[nH]c3ccccc3c2=O)cc1)N1CCN(c2cccc(Cl)c2)CC1`: the AC50 was 3.55 µM (active).

For the compound `C[C@@H](C(=O)O)/C(=C/c1ccc2c(c1)OCO2)C(=O)O`, the half-maximal activity concentration (AC50) is 2.51 µM (active).

Take `C=CCSc1nnc(-c2cc3c(-c4ccccc4)nn(C)c3s2)n1C`: the AC50 was 14.1 µM (active). As for `CC(C)(C)OC(=O)[C@H]([C@@H]1N[C@@H](C(=O)O)C(C)(C)S1)N1C(=O)c2ccccc2C1=O`, the activity, negative = inhibition is 19% [at 11.4 µM]. In the case of `CN(C)c1ncc2nc(-c3cccc(C#N)c3)c(=O)n(C[C@H]3CCCO3)c2n1`, the “activity, negative = inhibition” value is -10.1%. Regarding `Cc1cnc(CNc2ncncc2-c2c(C)noc2C)cn1`, the “activity, negative = inhibition” value was 17.1% [at 2.29 µM]. For `CCN(CC)c1ccc(N2C(=O)/C(=C/c3cccnc3)SC2=S)cc1`, the “activity, negative = inhibition” value was -19.1%. As for `COc1cccc(C(=O)n2c(SC)nc3cc4c(cc32)OCCO4)c1`, the AC50 is 20 µM (active). For the compound `Cc1cccc(CNc2cc(-c3ccc(C(=O)N(C)C)cc3)ncn2)c1`, the activity, negative = inhibition was 5.16% [at 2.29 µM]. Still for that read-out and setting: then `Nc1ncnc2c1ncn2[C@H]1O[C@@H](C(=O)OCCO)[C@@H](O)[C@H]1O`, with -1.34% [at 11.4 µM]; and `N#Cc1ccccc1-c1cncnc1NCc1cccnc1`, with 12.7% [at 2.29 µM]. Take `CC(=O)[C@@]1(O)Cc2c(O)c3c(c(O)c2[C@H](O[C@H]2C[C@H](N)[C@H](O)[C@H](C)O2)C1)C(=O)c1ccccc1C3=O`: the “activity, negative = inhibition” value is -4.2%. For `CC1(C)Cc2c(C#N)c(SCc3ccccc3)nc(N3CCOCC3)c2CO1`, the half-maximal activity concentration (AC50) is 0.708 µM (active).

Regarding `CCOC(=O)C(C)Sc1ncc(OC)c(Sc2ccc(Cl)cc2)n1` (centres undefined), the half-maximal activity concentration (AC50) is 2.51 µM (active). Turning to `CCOC(=O)c1cnc(N(C)C)nc1SC(=N)N`, the activity, negative = inhibition is -5.38% [at 11.4 µM].

As for `O=C(O)[C@H]1CN[C@H](C(=O)O)C1`, the “activity, negative = inhibition” value is 0.543%. Regarding `Cc1c(C(=O)Nc2nccs2)sc2nc(-c3cccs3)cc(C(F)(F)F)c12`, the half-maximal activity concentration (AC50) is 3.16 µM (active). For `O=c1c(-c2cccs2)nc2cncnc2n1Cc1ccccc1`, the half-maximal activity concentration (AC50) is 1.26 µM (active).

`O=C(c1cnccn1)N1CCC[C@@]2(CCN(c3cccc(-c4ccccc4)c3)C2)C1`: the AC50 was 7.94 µM (active). For `CCCCNC(=O)CSc1nc2cc(OC)c(OC)cc2c(=O)n1Cc1ccc(OC)cc1`, the AC50 was 2.24 µM (active). Turning to `Cc1ccc(NS(=O)(=O)c2cc(C(=O)NCc3ccccn3)ccc2Cl)cc1`, the AC50 is 17.8 µM (active).

For `O=C(O)c1ccc(C(=O)c2ccccc2)c(C(=O)O)c1`, the activity, negative = inhibition was 21.8% [at 11.4 µM]. As for `CCOC(=O)c1ccc(OC(=O)CCCCCN=C(N)N)cc1`, the “activity, negative = inhibition” value was 6.9%. For the compound `O=C(NCCN1CCOCC1)c1csc2c1CCCCC2`, the AC50 entry is “inactive”. With `CC(=O)N1N=C(c2cccc([N+](=O)[O-])c2)OC1c1ccc(Cl)cc1Cl` (centres undefined), the AC50 was 1.26 µM (active). On to `COc1cc(C(=O)NCCC(=O)NCc2ccc3c(c2)OCO3)cc(OC)c1OC`, for which the “activity, negative = inhibition” value was -28.6%. As to `N[C@H](CCC(=O)NCC(=O)O)C(=O)O`, the “activity, negative = inhibition” value was -0.143%. Take `N=C(N)SCc1nc2ccccc2c(=O)n1-c1ccccc1Cl`: the AC50 is 3.16 µM (active). In the case of `CC(C)NC(=O)N1CC2(CCN(C(=O)c3cc(C(F)(F)F)cc(C(F)(F)F)c3)CC2)C1`, the “activity, negative = inhibition” value is -19.4%. Turning to `NS(=O)(=O)c1nc(S(=O)(=O)O)c2[nH]cnc2n1`, the activity, negative = inhibition was -8.54% [at 11.4 µM]. Turning to `COc1ccccc1CN1CCC2(CC1)CCN(C(C)=O)CC2`, the “activity, negative = inhibition” value was 8.11%. For `O=C(CCc1ccccc1)NNC(=S)NC(=O)c1ccccc1`, the concentration at half-maximal activity (AC50) is 15.8 µM (active). As for `COc1ccc(CC(=O)NC(=S)Nc2ccc(S(=O)(=O)NC(C)(C)C)cc2)cc1`, the AC50 is 8.91 µM (active). Take `CCOc1cc(/C=N/NC(=O)CN2CCCCC2)ccc1OCc1ccccc1`: the “activity, negative = inhibition” value was -40.6%. Consider `COc1ccccc1CN1CC[C@@]2(CCCN(C(C)=O)C2)C1`, for which the “activity, negative = inhibition” value was 18%. As for `COc1cccc(Nc2ncc3nc(C)c(=O)n(CCC#N)c3n2)c1`, the “activity, negative = inhibition” value is -1.51%. As to `CC(C)(C)NC[C@H](O)c1cc(O)cc(O)c1`, the activity, negative = inhibition is -0.81% [at 25.6 µM]. As to `Cc1ccc(S(=O)(=O)N[C@H]2COC(=O)[C@@H](C)COC(=O)[C@H](C)NC(=O)C/C=C\[C@H]2C)cc1`, the activity, negative = inhibition is 10.1% [at 11.4 µM].

Turning to `OCCNc1ncnc2c1ncn2[C@@H]1O[C@@H](CO)[C@H](O)[C@@H]1O`, the activity, negative = inhibition is 8.16% [at 11.4 µM].

`CCn1c(=O)[nH]c2ccccc2c1=O`: the “activity, negative = inhibition” value was 17.7%. As for `CN(C)Cc1ccccc1-c1cc(-n2ccnc2)ncn1`, the activity, negative = inhibition is -14.3% [at 2.29 µM]. With `Cn1cc(/C=N/n2cnc3scc(-c4ccccc4)c3c2=O)c2ccccc21`, the concentration at half-maximal activity (AC50) was 5.01 µM (active). `COc1ccccc1CNc1ncncc1-c1ccc(C(=O)N(C)C)cc1`: the activity, negative = inhibition was -24.3% [at 2.29 µM]. For `COCC(=O)N1CCC2(CCCN(C(=O)Nc3ccc(OC)cc3)C2)CC1`, the “activity, negative = inhibition” value was 7.89%. In the case of `N#C[C@@H](N=Nc1ccccc1C(=O)O)C(N)=O`, the activity, negative = inhibition is -3.32% [at 11.4 µM]. On to `CN(C)C(=O)c1ccc(-c2cncnc2NCc2cccs2)cc1`, for which the activity, negative = inhibition is -0.243% [at 2.29 µM]. `CN(C)C(=O)c1ccc(-c2nc(-n3ccnc3)c3ccccc3n2)cc1`: the activity, negative = inhibition is -0.507% [at 2.29 µM]. For `O=C(O)c1cccnc1Nc1cccc(C(F)(F)F)c1`, the activity, negative = inhibition is -12.1% [at 25.6 µM].

As for `CCOc1ccc(/C(O)=C2/C(=O)C(=O)N(CCCn3ccnc3)C2c2cccs2)cc1Cl` (centres undefined), the concentration at half-maximal activity (AC50) is 5.01 µM (active).

For `O=C1C2=C(Nc3cc([N+](=O)[O-])ccc3N2)O[C@@H]1c1c[nH]c2ccc(COc3ccccc3)cc12`, the activity, negative = inhibition was -16.4% [at 11.4 µM]. With `COc1cccc(Cn2c(NCc3cccnc3)nc3c2c(=O)n(C)c(=O)n3C)c1`, the AC50 was 6.31 µM (active). With `CCCNC(=O)OC[C@H]1O[C@@H](CCO/N=C\[C@@H](NS(=O)(=O)c2ccc(C)cc2)[C@H](C)/C=C\CC(=O)OC)C=C[C@@H]1Oc1ccc(OC)cc1`, the half-maximal activity concentration (AC50) was 3.98 µM (active). `CCCOc1ccc(-c2nc(N)n[nH]2)cc1`: the “activity, negative = inhibition” value was -24.8%. For the compound `CC1Cc2ccccc2N1C(=O)CN1C(=O)COc2ccccc21` (centres undefined), the concentration at half-maximal activity (AC50) was 11.2 µM (active). `COc1ccc(NC(=O)N2CC[C@@]3(CCCN(C(=O)c4cccn4C)C3)C2)cc1`: the “activity, negative = inhibition” value was -3.34%. For `Cn1c(=O)c2[nH]c([C@@H]3CC(=O)C[C@H](c4nc5c([nH]4)c(=O)n(C)c(=O)n5C)N3)nc2n(C)c1=O`, the “activity, negative = inhibition” value was 2.38% [at 11.4 µM]. As to `Cn1cccc1C(=O)N1CCC2(CC1)CCN(c1ccncc1)CC2`, the “activity, negative = inhibition” value is -17.9%. For `CCOC(=O)c1sc(NS(=O)(=O)c2ccccc2)nc1C`, the AC50 is 1 µM (active).
